The results in this text go back to PubChem BioAssay (NCATS).

Inconclusive results are not listed. Activity calls are given as the source filed them. Calls come from the whole dose curve; as a rule, active = well fitted cell-killing curve with a large enough effect; inconclusive = small, poorly fitted or top-dose-only effect, or effect the other way; inactive = no such curve, though single readings can be large or run the other way.
Potency is the fitted concentration of half-maximal effect.

This experiment can be described thus: Quantitative High-Throughput drug screen in 47 multiple myeloma cell lines against the NCATS MIPE library collection: OCIMY5_PLB cell viability assay (AID 1918988). Note: nearly all actives have a fitted effect of over 65% in size. Particulars: OCI-MY5 myeloma viability, ATP luminescence, 48 h; series mostly up to 45.8 µM. From the text: PI: Beverly A. Mock Ph.D.
Laboratory of Cancer Biology and Genetics,
Center for Cancer Research, National Cancer Institute,
National Institute of Health, Bethesda, Maryland
Drug resistance and disease progression are common in multiple myeloma (MM) patients, underscoring the need for new therapeutic combinations. […] We hypothesized that effective combinations would reduce MYC expression and enhance p16 activity. […] These preclinical data identify potentially useful drug combinations for evaluation in drug-resistant MM and reveal potential mechanisms of combined drug sensitivity.
Described herein is the primary MIPE qHTS used to cherrypick compounds. Validated compounds were then further tested for potential synergistic activiy.
[1] Peat TJ, Gaikwad SM, Dubois W, Gyabaah-Kessie N, Zhang S, Gorjifard S, Phyo Z, Andres M, Hughitt VK, Simpson RM, Miller MA, Girvin AT, Taylor A, Williams D, D'Antonio N, Zhang Y, Rajagopalan A, Flietner E, Wilson K, Zhang X, Shinn P, Klumpp-Thomas C, McKnight C, Itkin Z, Chen L, Kazandijian D, Zhang J, Michalowski AM, Simmons JK, Keats J, Thomas CJ, Mock BA. Drug combinations identified by high-throughput screening promote cell cycle transition and upregulate Smad pathways in myeloma. Cancer Lett. 2023 Aug 1;568:216284. doi: 10.1016/j.canlet.2023.216284. Epub 2023 Jun 24. PMID: 37356470; PMCID: PMC10408729.
SEQUENCE No. (e.g., 1, 2, 3, etc.); […] (e.g., Cells, Incubation, Reagent, etc.); VALUE and DESCRIPTION.
1; Cells; 5 uL; white, solid bottom 1536-well Greiner assay plate.
2; Compounds; 23 nL; Kalypsis pin tool (Wako USA) equipped with a 1536-well pin head to transfer to the assay plates.
3; Incubation; 48 hours; 37C incubation.
4; Reagent;5uL; CellTiter Glo (Promega).
5; Detector; 425V; Luminescence; Viewlux PerkinElmer.
NOTES (numbers refer to Sequence numbers above)
1. The cell-based screening methods employed in this study were like those previously published. Briefly, the corresponding myeloma cell lines were screened in 1,536-well plates with 500 cells, 5-uL per well for inhibition of cell viability (assessed by measuring ATP levels with CellTiterGlo).
2. NCATS MIPE 4.0 library of approved and investigational drugs were added using the Kalypsis pin tool. Wells treated with DMSO only for 100% viability and media only for 0% viability were used as controls.
3. The assay plates were covered and incubated for 48 hours in a 37C, 5% CO2 incubator with controlled humidity.
4. After 48 hours, CellTilter-GloTM luminescent substrate mix (Promega) reagent was added to the assay plate and plates we incubated for 5 min at room temperature.
5. Signal was measured as median relative luminescence units on a ViewLux (PerkinElmer) multiplate reader.
[1] Heske CM, Davis MI, Baumgart JT, Wilson K, Gormally MV, Chen L, Zhang X, Ceribelli M, Duveau DY, Guha R, Ferrer M, Arnaldez FI, Ji J, Tran HL, Zhang Y, Mendoza A, Helman LJ, Thomas CJ. Matrix Screen Identifies Synergistic Combination of PARP Inhibitors and Nicotinamide Phosphoribosyltransferase (NAMPT) Inhibitors in Ewing Sarcoma. Clin Cancer Res. 2017 Dec 1;23(23):7301-7311. doi: 10.1158/1078-0432.CCR-17-1121. Epub 2017 Sep 12. PMID: 28899971; PMCID: PMC6636827.
Consider `CC[C@@]1(O)C(=O)OCc2c1cc1n(c2=O)Cc2cc3cc(O)ccc3nc2-1`, for which the Potency is 1660 nM (active).
To `CCC[C@H](NC(=O)C(C#N)=Cc1cccc(Br)n1)c1ccccc1` belongs 2090 nM (active); to `COc1cc(Nc2ncc(F)c(Nc3ccc4c(n3)N(COP(=O)(O)O)C(=O)C(C)(C)O4)n2)cc(OC)c1OC`, 26400 nM (active).
The result for `CNC(=O)c1ccc(-c2cnc3ncc(Cc4ccc5ncccc5c4)n3n2)cc1F` reads 23500 nM (active).
To `Nc1nc(-c2nn(Cc3ccccc3F)c3ncccc23)nc(N)c1N1CCOCC1` belongs “inactive”.
Take `COc1ccc(CC2SC(=O)NC2=O)cc1C(=O)NCc1ccc(C(F)(F)F)cc1` (stereo not given): the Potency result is “inactive”.
To `COc1cccc2nc(-c3cccs3)nc(NN3C(=O)C=C(C)C3=O)c12` belongs 41.8 nM (active); to `CC(C)c1cnn2c(NCc3ccccc3)cc(N[C@@H](CO)[C@H](O)CO)nc12`, 235 nM (active).
The result for `Nc1ccccc1NC(=O)c1ccc(CNc2nccc(-c3cccnc3)n2)cc1` reads 833 nM (active); that for `COc1ccc(C(=O)CC2(O)C(=O)Nc3c(Cl)ccc(Cl)c32)cc1` (stereo not given), 1870 nM (active).
Consider `C[C@@H]1CN(CC(=O)Nc2ccc3c(c2)Cc2cccc(-c4cc(=O)cc(N5CCOCC5)o4)c2S3)C[C@H](C)O1`, for which the Potency is 20900 nM (active).
The result for `Cc1nc(Nc2n[nH]c3c2CN(C(=O)N[C@H](CN(C)C)c2ccccc2)C3(C)C)c2sccc2n1` reads 662 nM (active); that for `CC1=C(CO)C(=O)O[C@@H]([C@@H](C)[C@H]2CC[C@H]3[C@@H]4C[C@H]5O[C@]56[C@@H](O)C=CC(=O)[C@]6(C)[C@@H]4CC[C@]23C)C1`, 132 nM (active); that for `CN(C)CCCN=c1c2ccccc2n(C)c2[nH]c(=O)n(C)c(=O)c12`, 18700 nM (active).
To `Nc1nccc(Oc2ccc(NC(=O)c3c[nH]cc(-c4ccc(F)cc4)c3=O)cc2F)c1Cl` belongs 26400 nM (active); to `CC(C)c1nn(-c2c(Cl)cccc2Cl)c2nc(Cc3ccc(OCCO)cc3)[nH]c(=O)c12`, 74.3 nM (active); to `Cc1[nH]nc2ccc(-c3cncc(OC[C@@H](N)Cc4ccccc4)c3)cc12`, 3320 nM (active).
For the molecule `COc1cc2c(Oc3ccc(-c4cnc(Nc5ccc(F)cc5)n(C)c4=O)cc3F)ccnc2cc1OCCCN1CCOCC1`, the Potency was 14800 nM (active).
On to `CNC(=O)c1ccccc1Nc1nc(Nc2ccc(N3CCOCC3)cc2OC)ncc1Cl`, for which the Potency is 1320 nM (active).
To `NC(=O)Nc1cc(-c2cccc(F)c2)sc1C(=O)N[C@H]1CCCNC1` belongs 74.3 nM (active); to `Nc1nc(Nc2ccc(S(N)(=O)=O)cc2)nn1C(=O)c1c(F)cccc1F`, 7430 nM (active).
Regarding `O=C(Nc1cn[nH]c1-c1nc2ccc(CN3CCOCC3)cc2[nH]1)NC1CC1`, the Potency was 4180 nM (active).
Regarding `Cc1cc(C(=O)N2CCN(c3cccc(Cl)c3)CC2)n(-c2ccccc2)n1`, the Potency was 187 nM (active).
To `CCCCOc1c(C(=O)c2c(F)cc(C)cc2F)cnc2n[nH]cc12` belongs 4180 nM (active).
The result for `Cc1cn2cc(C(=O)N(C)CCO)cc(N[C@@H]3CCOc4cccc(C)c43)c2n1` reads “inactive”.
The result for `CC(C)[C@H](C(=O)Nc1ccc(C(=O)NO)cc1)c1ccccc1` reads 526 nM (active); that for `CC(C)(O)c1cc2nc(-c3cnc(N)nc3)nc(N3CCOCC3)c2s1`, 105 nM (active); that for `COc1cc2c(Oc3ccc(NC(=O)C4(C(=O)Nc5ccc(F)cc5)CC4)cc3F)ccnc2cc1OCCCN1CCOCC1`, 5900 nM (active).
For the molecule `Nc1ccn([C@@H]2CS[C@H](CO)O2)c(=O)n1`, the Potency result was “inactive”.
To `O=C(Nc1ncc(-c2cc(C(F)F)nn2-c2c(Cl)cccc2Cl)s1)C1CC1` belongs 296 nM (active); to `O=C(CCCCCCNC(=O)c1cnc(N(c2ccccc2)c2ccccc2)nc1)NO`, 4690 nM (active).
The result for `Cn1c(=O)n(-c2ccc(C(C)(C)C#N)cc2)c2c3cc(-c4cnc5ccccc5c4)ccc3ncc21` reads 743 nM (active).
Regarding `CN(C1CCc2c(c3ccccc3n2CC(=O)O)C1)S(=O)(=O)c1ccc(F)cc1` (stereo not given), the Potency was 4690 nM (active).
To `Nc1ccccc1NC(=O)c1ccc(CNC(=O)OCc2cccnc2)cc1` belongs 1320 nM (active); to `O=C(NC1CCNCC1)c1[nH]ncc1NC(=O)c1c(Cl)cccc1Cl`, 74.3 nM (active); to `O=c1[nH]c(=O)n(C2CCCO2)cc1F` (stereo not given), 42900 nM (active).
To `CN1CCN(Cc2ccc(NC(=O)Nc3ccc(Oc4cc(NC(=O)C5CC5)ncn4)cc3)cc2C(F)(F)F)CC1` belongs 332 nM (active); to `COc1cc2c(Nc3ccc(NC(=O)c4ccccc4)cc3)ncnc2cc1OCCCN1CCOCC1`, 18700 nM (active).
The result for `COc1cc(C)c(Sc2cnc(NC(=O)c3ccc(CNC(C)C(C)C)cc3)s2)cc1C(=O)N1CCN(C(C)=O)CC1` (stereo not given) reads 5260 nM (active).
For `CN1CCN(c2ccc3nc(-c4c(N)c5c(F)cccc5[nH]c4=O)[nH]c3c2)CC1`, the Potency was 16600 nM (active).
